Screens (PubChem)
Myeloid diff MLP: promotes myeloid progenitor differentiation. ER-HoxA9 myeloid progenitors, lysozyme-GFP differentiation, flow cytometry. calls only at 10 µM. 360,000 compounds, 1% hits. AID 624256;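 active = normalized GFP-positive differentiation at or above the plate's own cutoff, the solvent-only control mean plus 3 SD; inconclusive = no clear call, values can overlap the other calls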;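 also: cells exposed to compound for four days before flow analysis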
Granule exo inh: blocks lytic granule exocytosis. TALL-104 LAMP-1 surface exposure, flow cytometry; cells stimulated with thapsigargin and PMA. inhibition, % at 10 µM. 360,000 compounds, 0.66% hits;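 active = inhibition above about 55%, limit read from the data; inconclusive = no clear call, values can overlap the other calls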
ABCB6 inh MLPCN: inhibitors of human ABC transporter ABCB6; fluorescence ratio to DMSO, % at 10 µM; 360,000 compounds, 0.19% hits; AID 602162; K562-ABCB6 porphyrin accumulation, flow cytometry, 1 h; hits give low values;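 active = fluorescence ratio to DMSO below 75%, the collection mean minus 3 SD; inconclusive = too few cells collected in the well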;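 also: signal is porphyrin accumulated inside mitochondria; 100% equals median channel fluorescence of DMSO control wells; lower ratio means ABCB6 inhibition with less porphyrin fluorescence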
Target sequence (Q9NP58 whole entry, looked up): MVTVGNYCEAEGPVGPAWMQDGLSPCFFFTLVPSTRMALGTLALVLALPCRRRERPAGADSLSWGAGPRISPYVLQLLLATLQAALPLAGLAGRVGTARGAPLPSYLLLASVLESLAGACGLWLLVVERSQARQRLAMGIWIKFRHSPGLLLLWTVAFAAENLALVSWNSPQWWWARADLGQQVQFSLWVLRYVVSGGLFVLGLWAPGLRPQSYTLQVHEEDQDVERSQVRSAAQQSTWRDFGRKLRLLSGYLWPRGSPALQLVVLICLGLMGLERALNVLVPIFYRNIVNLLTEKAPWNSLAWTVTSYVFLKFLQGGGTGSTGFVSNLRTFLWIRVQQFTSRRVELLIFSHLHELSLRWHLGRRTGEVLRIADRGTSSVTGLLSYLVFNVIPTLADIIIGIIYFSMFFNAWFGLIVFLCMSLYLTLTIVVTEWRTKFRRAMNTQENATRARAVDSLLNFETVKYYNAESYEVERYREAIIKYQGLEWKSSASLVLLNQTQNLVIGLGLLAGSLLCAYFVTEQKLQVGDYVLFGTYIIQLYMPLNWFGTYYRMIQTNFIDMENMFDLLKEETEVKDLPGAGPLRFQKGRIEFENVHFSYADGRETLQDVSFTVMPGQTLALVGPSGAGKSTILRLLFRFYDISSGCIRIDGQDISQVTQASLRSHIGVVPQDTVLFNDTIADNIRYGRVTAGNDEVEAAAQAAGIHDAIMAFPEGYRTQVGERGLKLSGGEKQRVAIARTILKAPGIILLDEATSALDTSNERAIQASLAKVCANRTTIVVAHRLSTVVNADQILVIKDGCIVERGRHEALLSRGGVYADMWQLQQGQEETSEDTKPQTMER
* hit, by the source's call; i = inactive; ? = inconclusive; · = no result given; + = active, no number; ! = not active in a repeat. Shown are actives, neighbours in structure and some others; about 1.8% of the full set was active somewhere.

SMILES | Myeloid diff MLP | Granule exo inh | ABCB6 inh MLPCN
Cc1nn(C)cc1NC(=O)c1cc2nc(-c3ccco3)cc(C(F)(F)F)n2n1 | i | -3 | 99
COc1ccc(-n2c(O)c(/C=N/NS(=O)(=O)c3ccc(C)cc3)c3ccccc3c2=O)cc1OC | ? | -1 | 340
COCC(=O)OCC(=O)N1N=C(c2ccc(Cl)cc2)CC1c1ccco1 (centres undefined) | i | 2 | 97
Cc1ccc(NC(=O)N2CCC(NC(=O)c3ccco3)CC2)cc1 | + | 1 | 100
Cc1ccc2nc3cc([N+](=O)[O-])cc([N+](=O)[O-])c3cc2c1 | ? | 63* | 110
CC(=O)O[C@H]1CC[C@@]2(C)[C@@H](CC[C@H]3[C@@H]4CC[C@H](C(C)O)[C@@]4(C)CC(=O)[C@@H]32)C1 (some centres undefined) | i | -6 | 97
O=C(O)c1ccc(CN2C[C@@H](CO)O[C@@H](n3cnc4c(NCc5ccco5)ncnc43)C2)cc1 | i | 8 | 102
O=C(CSc1ccccn1)Nc1nonc1[N+](=O)[O-] | ? | 59* | 105
COc1cc2c3nnc(-c4ccc(F)cc4)c-3cn(Cc3ccccc3)c2cc1OC | + | 9 | 547
O=C(NCc1ccc(Br)cc1)OC1CC2CC1[C@H]1CCCCN1C2=O (some centres undefined) | i | -10 | 101
COc1ccc(OC)c2c1C(=O)C(Cl)=C(Cl)C2=O | ? | 93* | 116
COc1ccc(NC(=O)CSc2nnc(-c3cccs3)n2N)cc1S(N)(=O)=O | i | -8 | 96
COC(=O)c1cc2nc(-c3ccccc3)cc(C)n2n1 | i | 0 | 92
Cc1ccc(C(=O)N(CC(=O)NC2CCCC2)c2ccccc2F)s1 | i | 10 | 94
Cc1ccc(C(=O)N/N=C/c2cccc(OC(=O)/C=C/c3ccco3)c2)cn1 | i | 2 | 96
Nn1c(SCC(=O)Nc2ccc(N3CCOCC3)cc2)nnc1-c1ccccc1F | ? | 2 | 97
Cc1nc2ccccc2n1CCCOc1ccccc1 | i | 1 | 95
Cc1cc(C)c(S(=O)(=O)/N=C2/C=C(Sc3ncn[nH]3)C(=O)c3ccccc32)cc1C | i | 98* | 104
COC(=O)COc1cccc(NC(=O)c2cccc(C)c2)c1 | i | -1 | 97
CCOC(=O)c1c(SCCN2CCCCC2)n(-c2ccccc2)c(=S)n(-c2ccccc2)c1=O | i | 69* | 96
CC(=O)Nc1c2c(nn1-c1ccccc1)CSC2 | i | -3 | 105
c1ccc(-c2ccc3ncccc3n2)cc1 | i | 2 | 105
CSc1nc(-c2ccccc2)nc(NC(=O)c2ccccc2)c1C(C)=O | i | -2 | 94
CC(=O)Nc1cc(-c2ccccc2N(C)C)cn2c(-c3cccc(C(F)(F)F)c3)cnc12 | + | 27 | 114
CC(C)Cn1c(=O)c(C(=O)Nc2ccncc2)c(O)c2ccccc21 | + | -4 | 120
SMILES | Myeloid diff MLP | Granule exo inh | ABCB6 inh MLPCN
COc1cc(-c2cc(-c3ccccc3)nc(SCC(=O)Nc3nccs3)c2C#N)cc(OC)c1OC | + | 1 | 101
Cc1cc(F)ccc1S(=O)(=O)N1CCCOC1CNC(=O)C(=O)NC1CCCC1 (centres undefined) | i | -2 | 100
O=C(CNC(=O)c1ccc(F)cc1)NCc1ccc(S(=O)(=O)N2CCOCC2)cc1 | i | 1 | 97
N#CC(C#N)=C1C=CC=CN1/C(=C\c1ccco1)C(=O)c1ccccc1 | ? | 45 | 108
CS(=O)(=O)N1Cc2ccccc2CC1C(=O)OCC(=O)NCCc1ccc(S(N)(=O)=O)cc1 (centres undefined) | i | 7 | 98
COc1ccc(C(C(=O)NCc2ccccc2)N(Cc2ccco2)C(=O)c2snc(C(N)=O)c2N)cc1OC (centres undefined) | i | 56* | 100
CCc1ccc([C@@H]2C[C@H]3[C@@H](CN2S(=O)(=O)c2ccc(C)cc2)C(=O)C[C@@H](c2ccccc2)N3S(=O)(=O)c2ccc(C)cc2)cc1 | i | 2 | 93
O=[N+]([O-])c1ccc(O)c(/C=N/NC(=S)Nc2ccc(Cl)cc2Cl)c1 | i | ? | 98
CCCC1NC(=O)c2cccnc2-n2c1nc1cc(F)c(F)cc1c2=O (centres undefined) | i | 1 | 109
CCN(CC)CCn1c(=O)n(-c2ccc(Cl)cc2)c(=O)c2c3c(sc21)CN(C)CC3 | + | 0 | 102
COc1ccc(CCN2C(=O)CSC2=Nc2ccc(C(C)C)cc2)cc1OC | + | 1 | 93
C#CC(=O)N(c1ccc(OC)cc1OC)C(C(=O)NC1CCCC1)c1cccs1 (centres undefined) | · | 28 | 99
O=C1N(S(=O)(=O)c2ccccc2F)C(=O)C2(CCCC2)N1S(=O)(=O)c1ccccc1F | i | -2 | 102
O=c1c2ccccc2n(Cc2ccc(Cl)cc2)c(=O)n1Cc1ccco1 | i | 3 | 90
Cc1ccc(-c2cn(S(=O)(=O)c3ccc(C)cc3)nc2N)cc1 | i | 3 | 93
Cc1ccccc1C1C(C#N)=C2N=C(N)c3c(sc4c3CCCCC4)N2C2=C1C(=O)CC(C)(C)C2 (centres undefined) | + | 1 | 126
CC(=O)Nc1cccc(-c2ccnc3c2CC(C(=O)Nc2ccccc2)O3)c1 (centres undefined) | i | 3 | 93
Cc1ccc2c(c1)c1ccc3c(c1n2C)C(=O)C=CC3=O | ? | 3 | 100
Cc1ccc(N(C(=O)CNC(=O)c2ccco2)C(C(=O)NC2CCCC2)c2cccnc2)c(C)c1 (centres undefined) | + | -7 | 99
O=C(CN1CCN(C(=O)C2CCN(C(=O)/C=C/c3ccccc3)CC2)CC1)Nc1ccccc1Cl | i | -4 | 96
COc1ccc2c(C=Nc3c(C)n(C)n(-c4ccccc4)c3=O)c(O)n(Cc3ccco3)c(=O)c2c1 | +! | 4 | 104
CCN(CC)CCN(CC(=O)N(C1CCCCC1)C1CCCCC1)C(=O)c1ccco1 | i | 25 | 100
CCc1ccc(OCCOCC(O)CN(CCO)CCO)cc1 (centres undefined) | i | -5 | 99
N/C(=N\OC(=O)Nc1ccccc1)c1ncc([N+](=O)[O-])s1 | + | 14 | 100
COc1ccc(NC(=O)/C(Cl)=C(/Cl)S(=O)(=O)Cc2ccc(C)cc2)cn1 | ? | 97* | 89
SMILES | Myeloid diff MLP | Granule exo inh | ABCB6 inh MLPCN
CC(C)(C)n1nnnc1CN1CCN2CCCC2C1 (centres undefined) | i | -3 | 89
COc1ccccc1-c1ccc([C@@H]2C[C@H]3[C@@H](CN2)CON3C)cc1 | i | 6 | 104
O=C(c1ccc([N+](=O)[O-])s1)N1CCc2ccccc2C1 | i | 2 | 100
COc1ccccc1[C@H]1C(c2cccc(C)c2)=NN(c2ccccc2)[C@@H]1CO | + | -3 | 103
COc1ccc(/C=C(/C(=O)c2cccs2)N2C=CC=CC2=C(C#N)C#N)cc1 | i | 44 | 97
COc1ccc(-[n+]2c(C)cc(/C=C3\Sc4ccccc4N3C)cc2C)cc1 | · | 61* | 935
COC(=O)[C@@]12C[C@@H](CC(=O)NCCC(C)C)C(=O)N(CCc3ccc(OC)c(OC)c3)C1=CCC(C)(C)C2 | i | 10 | ·
C[C@H]1CN([C@@H](C)CO)C(=O)CCCn2nncc2CO[C@@H]1CN(C)C(=O)c1ccc2ccn(C)c2c1 | i | 0 | 101
COc1cccc(C(=O)NCC(=O)N/N=C/c2ccc3c(c2)OCO3)c1 | i | 18 | 73*
